Results as given in PubChem BioAssay (NCI).
Compounds without any hit were thinned out: in the full panel of roughly 83,000, 20% have a hit.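 Treatment: one concentration, 48 hours, 96-well format. Scoring: percent growth, with anything below 10 considered active.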 A number with no mark means an inactive call. Activity calls are given as the source filed them.

Legend:
Assay in all cases: NCI-60 one-dose screen, 48 h (100 = growth as untreated, 0 = no growth, -100 = all killed)
Details in all cases: 10 µM unless noted
[1] = system: NCI-H23 lung
[2] = system: NCI-H226 lung
[3] = system: NCI-H322M lung
[4] = system: HOP-62 NSCLC
[5] = system: NCI-H460 lung
[6] = system: HOP-92 NSCLC
[7] = system: NCI-H522 lung
[8] = system: A549/ATCC NSCLC
[9] = system: 786-0 renal
[10] = system: COLO 205 colon
[11] = system: DU-145 prostate
[12] = system: K-562 leukemia
[13] = system: MALME-3M melanoma
[14] = system: MDA-MB-231 breast
[15] = system: RXF 393 renal
[16] = system: SF-268 CNS
[17] = system: SF-295 CNS
[18] = system: SF-539 CNS
[19] = system: UACC-257 melanoma
[20] = system: M14 melanoma

SMILES	growth [1] [%]	growth [2] [%]	growth [3] [%]	growth [4] [%]	growth [5]	growth [6]	growth [7] [%]	growth [8]	growth [9] [%]	growth [10] [%]	growth [11] [%]	growth [12]	growth [13]	growth [14] [%]	growth [15] [%]	growth [16] [%]	growth [17] [%]	growth [18]	growth [19] [%]	growth [20]
COCCn1cc(-c2nc(-c3c[nH]c4ncccc34)cs2)c2ccccc21	40.7	48.2	43.4	47.2	22.6%	2.56% (active)	46.7	52.2%	77.9	24.8	85.5	28.5%	97.8%	22.5	51.6	63.9	68.8	68.4%	87.3	68.6%
CCn1cc(C(=O)O)c(=O)c2cc(F)c(N3CCN(CC(=O)Nc4ccccc4)C(C)C3)c(F)c21 (stereo not given)	91.3	100	85.7	101	99.2%	97%	92.5	97.9%	92.5	106	104	87.1%	97.9%	87.1	101	93.7	95.3	99.1%	102	105%
COC(=O)c1ccc2cc(OC)c(OC)cc2c1	102	97.6	108	107	108%	94.4%	98.9	77.4%	91.9	122	116	115%	117%	127	97	114	70.4	116%	103	110%
O=C(OCc1ccc2c(Cl)cc(Cl)c(O)c2n1)N1CCN(C(=O)c2cc3ccccc3[nH]2)CC1	47.1	28.3	37.5	20	12.8%	14.7%	22.1	10.8%	44.2	39	43.8	19.9%	36.8%	44.7	46.5	24.3	16.1	39.8%	25.5	16.9%
COc1ccc(C2C3=C(COC3=O)N(CCO)c3cc4c(cc32)OCO4)cc1OC (stereo not given)	73.6	115	104	70.6	95.8%	68.7%	66.2	90.7%	84	83.6	100	52%	104%	101	81.4	91	62.6	91.9%	90.6	68.6%
Cc1ccc(C(=O)c2ccc(CC(=O)N/N=C/c3cccc(O)c3O)n2C)cc1	45.4	69.1	54.4	49.9	8.65% (active)	56.3%	48.8	58.7%	76.4	63	49.3	30.4%	58.7%	45.3	29.7	37.2	83.5	33.8%	89.7	28.5%
c1ccc(-c2nc3ccccc3[nH]2)c(OCCCCCOc2ccccc2-c2nc3ccccc3[nH]2)c1	80.1	85.2	103	124	59.6%	-21.4% (active)	66.1	8.77% (active)	93	112	39.9	-11.6% (active)	66.2%	70.5	81.1	55.1	87.3	7.96% (active)	71	95.1%
Cc1cc(=O)oc2cc(Oc3nc(Br)cn4c(Br)cnc34)ccc12	63.9	53.6	76.8	51.7	73.9%	37.2%	54.8	77.8%	29	113	75	93.6%	46.9%	29.6	44.2	56.6	99.9	47.2%	89.1	82.8%
COc1ccc(-c2cn(Cc3cc4ccccc4s3)nn2)cc1OCCN1CCCCC1	78.3	95.6	94.2	84	90%	50%	91.7	80.2%	69.1	60.7	85.7	16.3%	5.75% (active)	45.9	44.2	70.8	70.6	79.7%	41.1	-29.4% (active)
O=c1oc2ccccc2cc1-c1nn(-c2ccccc2)cc1-c1nn[nH]n1	101	92.8	100	90.8	105%	92.2%	94.6	97.7%	104	108	113	103%	90%	94.7	99.4	103	99.7	97.4%	100	98.2%
O=C(O)CC(C(=O)O)/C(=C\c1ccccc1)c1ccccc1 (stereo not given)	105	86.4	116	89.3	106%	93.3%	128	99.5%	114	99.5	139	103%	117%	121	104	113	115	122%	100	121%
CC1(C)CC(=O)C2=C(C1)C(c1ccc(Cl)cc1)n1ncc(C#N)c1N2 (stereo not given)	99.6	94.8	90.9	104	106%	99.3%	85.7	101%	98.9	109	108	106%	102%	93.6	107	103	101	87.6%	101	108%
c1ccc2cc(Cn3cc(CSc4nc5ccccc5s4)nn3)ccc2c1	93.2	83.8	97.6	85.7	106%	98.7%	86.9	93.4%	101	102	109	97.4%	97.7%	89.3	98.3	95.8	96.5	95.3%	99.9	99.4%
Cn1c(C#N)ccc1-c1ccc(F)c(NC(=O)c2ccc(F)cc2)c1	80.6	105	97.9	75.8	80.2%	70.5%	76.2	83.2%	84.8	90.9	94.3	23.6%	91.2%	73.7	85.3	81.9	68.8	73.8%	107	59.8%
